Reference: PubChem BioAssay (NCATS)
Records with an inconclusive call do not appear. Calls of active or inactive are those of the source. Unless noted, calls follow the shape of the dose curve; as a rule, active = well fitted curve in either direction with a large enough effect (not every such curve was filed as active); inconclusive = small, poorly fitted or top-dose-only effect, or another doubt; inactive = flat fitted curve, though single readings scatter.

Experiments:
[1] = AP1 Signaling Pathway (AID 357); details: ME-180 AP-1-bla reporter, EGF-induced, beta-lactamase ratio, 5 h; at 17.2 µM (top of the series) unless noted;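 also: ME-180 reporter cells stimulated with EGF at its EC50 level; % is scaled to controls: 0 for no effect and ±100 for the full control effect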
Method in brief: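 Beta-lactamase reporter under AP-1 response element, ME-180 background. Stimulus: EC50 EGF. Compound exposure 5 h, 37 °C. Detection: CCF4, 2.5 h RT, 460/530 nm. Values: AC50 from titration.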

[2] = NFAT Signaling Pathway (AID 444); details: Jurkat NFAT-bla M1, carbachol, beta-lactamase ratio, 5 h; at 17.2 µM (top of the series) unless noted;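 also: carbachol stimulus at about its EC50 of 1 µM final; % is scaled to controls: 0 for no effect and ±100 for the full control effect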
Method in brief: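 Read-out: CCF4 FRET ratio (460 nm/530 nm) after 1 h RT dye loading, used for %activity and AC50 from titration series. Cells: Jurkat NFAT-β-lactamase/M1 line, treated with compound plus 1 uM carbachol for 5 h, 37 °C.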

[3] = Stat Signaling Pathway (AID 446); details: ME-180 (cervical carcinoma) SIE beta-lactamase reporter, IL-6 stimulated, 5 h; at 17.2 µM (top of the series) unless noted;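 also: ME-180 cervical cancer cells given 40 pM IL-6 alongside compound; SIE-controlled beta-lactamase reporter measured as 460/530 nm FRET emission ratio; % is scaled to controls: 0 for no effect and ±100 for the full control effect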
Method in brief: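 Normalization used AC90 stimulation (300 pM IL-6) and AC90 inhibition (125 nM pan-JAK inhibitor at 40 pM IL-6). The underlying signal is SIE-driven beta-lactamase in ME-180 cells after 5 h IL-6 exposure with compound.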

[4] = biological target: Glucocorticoid receptor (Homo sapiens) (UniProt P04150); test: GR-GFP Redistribution (AID 450;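 active = compounds whose dose series gives a full or clear partial fitted curve of increased nuclear translocation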; also: potency is read from the fitted curve at half-maximal effect)
Chain of Glucocorticoid receptor (Homo sapiens) (P04150 whole entry, looked up): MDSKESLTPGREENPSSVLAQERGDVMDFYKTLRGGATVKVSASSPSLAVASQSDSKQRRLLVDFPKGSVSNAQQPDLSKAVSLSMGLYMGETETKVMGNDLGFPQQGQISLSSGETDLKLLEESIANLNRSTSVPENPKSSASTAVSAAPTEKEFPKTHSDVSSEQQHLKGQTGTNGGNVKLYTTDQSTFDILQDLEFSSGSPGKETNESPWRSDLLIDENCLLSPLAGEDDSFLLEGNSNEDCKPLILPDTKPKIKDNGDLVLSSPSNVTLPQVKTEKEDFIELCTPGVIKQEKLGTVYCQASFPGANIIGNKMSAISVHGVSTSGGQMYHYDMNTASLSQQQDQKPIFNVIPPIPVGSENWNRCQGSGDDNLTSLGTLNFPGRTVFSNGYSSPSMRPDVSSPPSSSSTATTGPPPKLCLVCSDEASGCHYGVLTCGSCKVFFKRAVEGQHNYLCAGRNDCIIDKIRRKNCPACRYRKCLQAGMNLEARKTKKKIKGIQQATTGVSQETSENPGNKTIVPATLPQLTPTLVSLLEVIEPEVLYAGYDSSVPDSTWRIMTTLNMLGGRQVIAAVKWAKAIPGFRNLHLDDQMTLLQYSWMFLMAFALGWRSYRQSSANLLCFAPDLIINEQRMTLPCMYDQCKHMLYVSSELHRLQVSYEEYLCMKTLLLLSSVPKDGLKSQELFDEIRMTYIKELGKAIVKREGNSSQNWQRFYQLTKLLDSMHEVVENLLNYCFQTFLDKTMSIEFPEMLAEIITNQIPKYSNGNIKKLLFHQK

CC(C)Oc1ccc(/C(O)=C2/C(=O)C(=O)N(CCN3CCOCC3)C2c2ccccc2)cc1 (stereo not drawn)
inactive: activity change, negative = inhibition [1] -9.89% | activity change, negative = inhibition [2] 19.7% | activity, negative = inhibition [3] -0.677% | Potency [4] > 20.6 µM

COc1cc(-c2nn3c(C4CCCCC4)nnc3s2)cc(OC)c1OC
inactive: activity change, negative = inhibition [1] -16.1% | activity change, negative = inhibition [2] 10.4% | activity, negative = inhibition [3] 0.0449% | Potency [4] > 20.6 µM

COc1cc(/C=N/n2c(C)nnc2C)cc(OC)c1OC
inactive: activity change, negative = inhibition [1] -12.3% | activity change, negative = inhibition [2] 10.5% | activity, negative = inhibition [3] -4.5% | Potency [4] > 20.6 µM

N#C/C(=C\c1c(N2CCC(C(N)=O)CC2)nc2ccccn2c1=O)S(=O)(=O)c1ccccc1
inactive: activity change, negative = inhibition [1] -8.19% | activity change, negative = inhibition [2] 29.6% | activity, negative = inhibition [3] -1.65% | Potency [4] > 20.6 µM

CCOC(=O)c1c(CN2CCCCC2)oc2ccc(OC)cc12
inactive: activity change, negative = inhibition [1] 21.2% | activity change, negative = inhibition [2] 14.1% | activity, negative = inhibition [3] 0.706% | Potency [4] > 20.6 µM

c1ccc(-c2nnc3sc(Cc4cccs4)nn23)cc1
inactive: activity change, negative = inhibition [1] -13.7% | activity change, negative = inhibition [2] -18.2% | activity, negative = inhibition [3] 16.7% | Potency [4] > 20.6 µM

COc1ccc(OC)c(C2=Nn3c(nnc3C3CCCCC3)SC2)c1
inactive: activity change, negative = inhibition [1] -18.2% | activity change, negative = inhibition [2] -5.08% | activity, negative = inhibition [3] -1.6% | Potency [4] > 20.6 µM

CC(C)C1Cc2c(C#N)c(N)sc(=S)c2CO1 (stereo not drawn)
inactive: activity change, negative = inhibition [1] -19.3% | activity change, negative = inhibition [2] -23.4% | activity, negative = inhibition [3] 1.85% | Potency [4] > 20.6 µM

CN(C)CC(O)COc1cccc(OCC(O)CN(C)C)c1 (stereo not drawn)
inactive: activity change, negative = inhibition [1] 1.26% | activity change, negative = inhibition [2] -0.493% | activity, negative = inhibition [3] 3.74% | Potency [4] > 20.6 µM

Cc1ccc(-n2ncc3c(NCCCN4CCCC4=O)ncnc32)c(C)c1
inactive: activity change, negative = inhibition [1] -15.8% | activity change, negative = inhibition [2] 11.5% | activity, negative = inhibition [3] 9.31% | Potency [4] > 20.6 µM

CCOC(=O)CSc1nc(C)c(C(C)=O)cc1C#N
inactive: activity change, negative = inhibition [1] 8.73% | activity change, negative = inhibition [2] -3.61% | activity, negative = inhibition [3] 6.11% | Potency [4] > 20.6 µM

COc1cc(C)nc(Oc2ccc(=O)[nH]n2)n1
inactive: activity change, negative = inhibition [1] 16.4% | activity change, negative = inhibition [2] -26.6% | activity, negative = inhibition [3] 13.6% | Potency [4] > 20.6 µM

COc1ccc(OC(=O)c2cc3ccccc3o2)cc1
inactive: activity change, negative = inhibition [1] 1.41% | activity change, negative = inhibition [2] -19.7% | activity, negative = inhibition [3] 10.1% | Potency [4] > 20.6 µM

COc1ccc(C2CC(=O)C(C=NCCN3CCOCC3)=C(O)C2)cc1 (stereo not drawn)
inactive: activity change, negative = inhibition [1] 18.9% | activity change, negative = inhibition [2] -9.07% | activity, negative = inhibition [3] -0.652% | Potency [4] > 20.6 µM

Cc1cn2c(-c3ccncc3)nnc2s1
inactive: activity change, negative = inhibition [1] -4.06% | activity change, negative = inhibition [2] 1.86% | activity, negative = inhibition [3] -2.66% | Potency [4] > 20.6 µM

CN1CCc2c(C#N)c(N3CCCCC3)nc(N3CCOCC3)c2C1
inactive: activity change, negative = inhibition [1] 1.28% | activity change, negative = inhibition [2] 20.7% | activity, negative = inhibition [3] 10.9% | Potency [4] > 20.6 µM

COc1ccc(-c2nn3c(-c4ccccn4)nnc3s2)cc1OC
inactive: activity change, negative = inhibition [1] -16.2% | activity change, negative = inhibition [2] -21.8% | activity, negative = inhibition [3] -2.76% | Potency [4] > 20.6 µM

O=C(c1nsnc1-c1ccccc1O)N1CCCCC1
inactive: activity change, negative = inhibition [1] 12.2% | activity change, negative = inhibition [2] 6.47% | activity, negative = inhibition [3] -2.4% | Potency [4] > 20.6 µM

COC(=O)C1=C(C)N=C2SC(C)C(=O)N2C1c1cccs1 (stereo not drawn)
inactive: activity change, negative = inhibition [1] -11.1% | activity change, negative = inhibition [2] -9.72% | activity, negative = inhibition [3] -9.23% | Potency [4] > 20.6 µM

O=C1OC2CCC1(c1ccccc1)C2 (stereo not drawn)
inactive: activity change, negative = inhibition [1] -4.71% | activity change, negative = inhibition [2] 10% | activity, negative = inhibition [3] -3.95% | Potency [4] > 20.6 µM

COc1ccc(C(CC(=O)N2CCOCC2)C(C)C)cc1 (stereo not drawn)
inactive: activity change, negative = inhibition [1] 8.67% | activity change, negative = inhibition [2] 3.99% | activity, negative = inhibition [3] -3.69% | Potency [4] > 20.6 µM

CCc1ccccc1NC(=O)CSC1=C(C#N)C(c2ccc(O)c(OC)c2)C2=C(CCCC2=O)N1 (stereo not drawn)
inactive: activity change, negative = inhibition [1] -4.47% | activity change, negative = inhibition [2] 2.67% | activity, negative = inhibition [3] -5.76% | Potency [4] > 20.6 µM

Nc1nnnn1/N=C/c1cccc(Oc2ccccc2)c1
inactive: activity change, negative = inhibition [1] -4.47% | activity change, negative = inhibition [2] -18.6% | activity, negative = inhibition [3] 10.9% | Potency [4] > 20.6 µM

COc1cc(C2C(C#N)=C(N)Oc3cc(C)n(Cc4ccccn4)c(=O)c32)cc2c1OCO2 (stereo not drawn)
inactive: activity change, negative = inhibition [1] -7.44% | activity change, negative = inhibition [2] -12.8% | activity, negative = inhibition [3] -4.06% | Potency [4] > 20.6 µM

O=C1NCC(COCC2CC=CCC2)O1 (stereo not drawn)
inactive: activity change, negative = inhibition [1] 9.6% | activity change, negative = inhibition [2] 15% | activity, negative = inhibition [3] 2.08% | Potency [4] > 20.6 µM

CCOC(=O)CC(=O)CSc1nc2c(cc1C#N)CCCCC2
inactive: activity change, negative = inhibition [1] 2.56% | activity change, negative = inhibition [2] 1.41% | activity, negative = inhibition [3] -7.32% | Potency [4] > 20.6 µM

COc1cc(-c2nn3c(-c4ccccn4)nnc3s2)cc(OC)c1OC
inactive: activity change, negative = inhibition [1] 1.69% | activity change, negative = inhibition [2] 10.9% | activity, negative = inhibition [3] 1.47% | Potency [4] > 20.6 µM

COCc1n[nH]c(=S)n1-c1cccc2ccccc12
inactive: activity change, negative = inhibition [1] -1.13% | activity change, negative = inhibition [2] 1.36% | activity, negative = inhibition [3] 0.355% | Potency [4] > 20.6 µM

Cc1c(-c2cccs2)[n+](=O)c2c(n1[O-])CCCC2
inactive: activity change, negative = inhibition [1] 14.7% | activity change, negative = inhibition [2] -0.25% | activity, negative = inhibition [3] 6.22% | Potency [4] > 20.6 µM

COc1ccc(C(=O)NCCCCCC(=O)O)cc1OC
inactive: activity change, negative = inhibition [1] 5.18% | activity change, negative = inhibition [2] -3.46% | activity, negative = inhibition [3] 2.88% | Potency [4] > 20.6 µM

Cn1c(=O)c2c(nc(Br)n2CCSc2ncccn2)n(C)c1=O
inactive: activity change, negative = inhibition [1] 10.3% | activity change, negative = inhibition [2] 8.82% | activity, negative = inhibition [3] -0.734% | Potency [4] > 20.6 µM

COc1cccc(Cn2c(NCc3ccccn3)nc3c2c(=O)n(C)c(=O)n3C)c1
inactive: activity change, negative = inhibition [1] -10.2% | activity change, negative = inhibition [2] 7.02% | activity, negative = inhibition [3] -15.6% | Potency [4] > 20.6 µM

CCCCSc1nnc(-c2ccc(NC(C)=O)cc2)n1C
inactive: activity change, negative = inhibition [1] -14.2% | activity change, negative = inhibition [2] 12.4% | activity, negative = inhibition [3] 0.987% | Potency [4] > 20.6 µM

CCC(=NC(CC)CO)C1=C(O)CC(C)(C)CC1=O (stereo not drawn)
inactive: activity change, negative = inhibition [1] 16.1% | activity change, negative = inhibition [2] -5.13% | activity, negative = inhibition [3] 12.8% | Potency [4] > 20.6 µM

CCCCn1c(-c2ccc(Cl)cc2)nc2c(=O)n(C)c(=O)[nH]c21
inactive: activity change, negative = inhibition [1] 22.6% | activity change, negative = inhibition [2] -14.1% | activity, negative = inhibition [3] 27.6% | Potency [4] > 20.6 µM

O=C(NCc1ccccn1)c1ccc(=O)oc1
inactive: activity change, negative = inhibition [1] 5.8% | activity change, negative = inhibition [2] -2.94% | activity, negative = inhibition [3] 8.81% | Potency [4] > 20.6 µM

Cc1cc(=O)oc2ccc(OCC(=O)N3CCc4ccccc43)cc12
inactive: activity change, negative = inhibition [1] 2.4% | activity change, negative = inhibition [2] -12% | activity, negative = inhibition [3] 11.2% | Potency [4] > 20.6 µM

CC(C)CNc1nc2c(c(=O)n(C)c(=O)n2C)n1Cc1cccc(Br)c1
inactive: activity change, negative = inhibition [1] -13.5% | activity change, negative = inhibition [2] -2.14% | activity, negative = inhibition [3] -18.2% | Potency [4] > 20.6 µM

CCOC(=O)Oc1ccc2c(c1)C(C)=CC(C)(C)N2C(=O)OCC
inactive: activity change, negative = inhibition [1] 4.5% | activity change, negative = inhibition [2] -5.18% | activity, negative = inhibition [3] 4.48% | Potency [4] > 20.6 µM

ONC(=Nc1ccccc1)C(=Nc1ccccc1)NO
inactive: activity change, negative = inhibition [1] 4.05% | activity change, negative = inhibition [2] 9.94% | activity, negative = inhibition [3] -0.28% | Potency [4] > 20.6 µM

Cc1c(=O)n(OCc2c(F)cccc2F)c2ccccc2[n+]1[O-]
inactive: activity change, negative = inhibition [1] -5.17% | activity change, negative = inhibition [2] -0.573% | activity, negative = inhibition [3] 2.13% | Potency [4] > 20.6 µM

COC(=O)CN1C2(C#N)CCCCC2CC2CCCCC21C#N (stereo not drawn)
inactive: activity change, negative = inhibition [1] 2.79% | activity change, negative = inhibition [2] -12.3% | activity, negative = inhibition [3] 13% | Potency [4] > 20.6 µM

Cc1ccc2[nH]c3c(c2c1)CN(C(=O)CN1CCN(c2ccccn2)CC1)CC3
inactive: activity change, negative = inhibition [1] -13.5% | activity change, negative = inhibition [2] 22.4% | activity, negative = inhibition [3] -12.2% | Potency [4] > 20.6 µM

O=C1CCc2nc3ccccc3c(=O)n2N1
inactive: activity change, negative = inhibition [1] -6.16% | activity change, negative = inhibition [2] 22.2% | activity, negative = inhibition [3] -4.8% | Potency [4] > 20.6 µM

Brc1ccc(-c2cnnc(N3CCCC3)n2)cc1
inactive: activity change, negative = inhibition [1] -13.4% | activity change, negative = inhibition [2] 0.485% | activity, negative = inhibition [3] 6.79% | Potency [4] > 20.6 µM

Cc1cc2c(c(=O)n1CC1CCCO1)C(c1ccc3c(c1)OCO3)C(C#N)=C(N)O2 (stereo not drawn)
inactive: activity change, negative = inhibition [1] -18.5% | activity change, negative = inhibition [2] -16.1% | activity, negative = inhibition [3] -17.8% | Potency [4] > 20.6 µM

COc1ccc(/C(O)=C2\C(=O)C(=O)N(c3cc(C)on3)C2c2cccc(OC)c2OC)cc1C (stereo not drawn)
inactive: activity change, negative = inhibition [1] -5.37% | activity change, negative = inhibition [2] 6.15% | activity, negative = inhibition [3] -17.9% | Potency [4] > 20.6 µM
